Inconclusive results are not listed. Calls of active or inactive are those of the source. Rule for the calls: active = hit-call score of the fitted dose curve at least 0.9, where 1 is the maximum; inconclusive = response in the unintended direction; inactive = score below 0.9.
Experiment: ACEA_AR_antagonist_AUC_viability: ACEA Biosciences xCELLigence Real-Time Cell Analysis on Androgen Receptor Antagonism for Viability (AID 2283776);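 note: area under impedance growth curve at 80 h after dosing as viability; hits lower the growth signal relative to DMSO meaning cytotoxicity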
Protocol: ACEA_AR_antagonist is a cell-based, single-readout assay that uses 22Rv1, a human prostate cancer cell line, with measurements taken at 80 hours after chemical dosing in a 384-well plate, although TO5 and TO6 (mc0.srcf) used a 96-well plate. Differences in plate size can be ignored given data normalization.ACEA_AR_80hr is one of two assay component(s) measured or calculated from the […] assay. It is designed to make measurements of real-time cell-growth kinetics, a form of growth reporter, as detected with electrical impedance signals by Real-Time Cell Electrode Sensor (RT-CES) technology.Data from the assay component ACEA_AR_antagonist_AUC_viability was analyzed in the positive analysis fitting direction relative to DMSO as the negative control and baseline of activity. Using a type of growth reporter, loss-of-signal activity can be used to understand changes in the viability. Furthermore, this assay endpoint can be referred to as a secondary readout, because this assay has produced multiple assay endpoints where this one serves a viability function. To generalize the intended target to other relatable targets, this assay endpoint is annotated to the cell cycle intended target family, where the subfamily is cytotoxicity.
The xCELLigence system Multi-E-Plate stations were used to measure the time-dependent response to chemicals. Each compound was tested in an eight-point, 1:4 serial dilution series starting at a maximum final concentration of 100 uM. A maximum starting concentration of 0.5% DMSO was present in the 100 uM chemical samples and was diluted along with the test article dilution series. The screen was performed in biological duplicate using two separate, 96-well, E-Plates 96 for each dilution series (n = 2). Positive controls (MG132 and testosterone) and a negative control (assay media) were tested in quadruplicate on each testing plate. Then, 0.5% and 0.125% DMSO were tested in duplicates in each plate to serve as solvent controls for the 2 highest concentrations of testing compounds: 100 uM and 25 uM. Reference compounds were tested with 8 concentrations with 1:5 serial dilutions. All screening was carried out by ACEA Biosciences, Inc. (San Diego, CA). 22Rv1 cells purchased from ATCC were maintained in media supplemented with 10% fetal bovine serum (FBS). Before screening, 22Rv1 cells were preconditioned in assay medium. Cells were then detached and seeded in E-Plates 96 in assay medium. After overnight monitoring of growth once every hour, compounds were added to […] cells and remained in the medium until the end of the experiment. Cellular responses were then recorded once every 5 min for the first 5 h, and once every hour for an additional 100 h.

SMILES	outcome	AC50
CCC/C=C/C=O	inactive	–
CCCCC[Si](OCC)(OCC)OCC	inactive	–
OCCOCCOCCOCCO	inactive	–
O=C(O)c1ccc(C(=O)O)cc1	inactive	–
CC1CC(OC(=O)c2ccccc2O)CC(C)(C)C1 (stereo not given)	inactive	–
CCCCCCCCC=O	inactive	–
CC(C)(C#N)c1cc(Cn2cncn2)cc(C(C)(C)C#N)c1	–	30 µM (active)
CCN(CC)c1ccc2c(-c3ccccc3C(=O)O)c3ccc(=[N+](CC)CC)cc-3oc2c1	inactive	–
C=O	inactive	–
Cc1ccc(O)c(C(C)(C)C)c1	inactive	–
CC(=O)OCCOC(C)=O	inactive	–
Cc1ccc(C(C)C)cc1O	inactive	–
CC(C)C[C@H]1C(=O)N2CCC[C@H]2[C@]2(O)O[C@](NC(=O)[C@@H]3C=C4c5cccc6[nH]c(Br)c(c56)C[C@H]4N(C)C3)(C(C)C)C(=O)N12	inactive	–
COc1cc(C(C)(C)C)c(O)c(C(C)(C)C)c1	inactive	–
COc1ccc(O)cc1	inactive	–
C=C(C)C(=O)O	inactive	–
O=C[C@@H](O)[C@H](O)[C@H](O)CO	inactive	–
CSc1nc(NC2CC2)nc(NC(C)(C)C)n1	inactive	–
OC1OC[C@@H](O)[C@H](O)[C@H]1O (stereo not given in full)	inactive	–
CN(C)CCCN	inactive	–

SMILES	outcome	AC50
CC1(C)[C@@H]2CC[C@@]1(C)[C@H](O)C2	inactive	–
O=C1NC(=O)c2ccccc21	inactive	–
O=C(O)CCCCCCCC(=O)O	inactive	–
CCCCCCCCCCCCCCCCCC(=O)OCC(CC)CCCC (stereo not given)	inactive	–
CC(=O)OCCC(C)CC(C)(C)C (stereo not given)	inactive	–
CC1=CC(=O)NS(=O)(=O)O1	inactive	–
CCCC1CCC(=O)O1 (stereo not given)	inactive	–
NC(=O)NC1NC(=O)NC1=O (stereo not given)	inactive	–
OCCN1CCNCC1	inactive	–
CCCC/C=C\CCCCCCCCCC=O	inactive	–
C=CC[N+](C)(C)CC=C	inactive	–
CC1(C)C(=O)N(Br)C(=O)N1Cl	inactive	–
BrC1CCC(Br)C(Br)CCC(Br)C(Br)CCC1Br (stereo not given)	inactive	–
CC(C)=CCC[C@](C)(O)[C@@H]1CC=C(C)CC1	inactive	–
NCCCCCCN	inactive	–
CC(C)CCCCCCCOC(=O)c1ccc(C(=O)OCCCCCCCC(C)C)c(C(=O)OCCCCCCCC(C)C)c1	inactive	–
CCCCCCCCCCCCCCCC(=O)OC[C@H](O)[C@H]1OC(=O)C(O)=C1O	inactive	–
O=Nc1ccc(Nc2ccccc2)cc1	inactive	–
O=C(O)Cc1cccc2ccccc12	inactive	–
CC(C)c1cccc(O)c1	inactive	–

Reference: PubChem BioAssay (EPA / NIEHS)
